# Measured values published in PubChem BioAssay (NCATS).
# Where “and” joins values, the source holds several entries; their conditions need not be identical. Identical values can stand only once. Records with an inconclusive call do not appear. Calls of active or inactive are those of the source. Unless noted, the call rests on the fitted dose curve; in most records, active means well fitted curve in the direction sought with a large enough effect; inconclusive means small, poorly fitted or top-dose-only effect, or another doubt; inactive means no such curve, though single readings can be large; an effect the other way counts as inactive or inconclusive.
# What was measured:
# [1] = target: Cytochrome P450 2D6 (Homo sapiens) (UniProt P10635); assay: qHTS Assay for Inhibitors and Substrates of Cytochrome P450 2D6 (AID 891); further: potency means the concentration at half of the fitted maximal effect; nearly all actives have a fitted effect of over 60% in size
# Chain of Cytochrome P450 2D6 (Homo sapiens) (P10635 whole entry, looked up): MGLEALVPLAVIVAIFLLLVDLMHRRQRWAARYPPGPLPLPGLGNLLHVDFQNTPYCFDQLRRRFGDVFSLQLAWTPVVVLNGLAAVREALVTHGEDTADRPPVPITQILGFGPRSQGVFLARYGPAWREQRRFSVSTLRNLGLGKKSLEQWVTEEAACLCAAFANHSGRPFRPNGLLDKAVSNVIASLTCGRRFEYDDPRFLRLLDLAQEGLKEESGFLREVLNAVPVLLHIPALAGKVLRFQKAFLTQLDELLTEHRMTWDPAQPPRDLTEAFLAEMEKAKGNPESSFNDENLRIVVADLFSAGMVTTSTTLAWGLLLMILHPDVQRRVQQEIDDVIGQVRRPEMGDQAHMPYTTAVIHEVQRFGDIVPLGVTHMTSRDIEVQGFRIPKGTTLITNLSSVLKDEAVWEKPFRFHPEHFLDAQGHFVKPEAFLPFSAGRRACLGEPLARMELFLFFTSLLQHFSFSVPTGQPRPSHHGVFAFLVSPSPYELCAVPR
# Summary of the method: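 Luminescent read-out of luciferin formed by 5 nM human CYP2D6 demethylating 30 uM Luciferin-ME EGE (Km level) over 60 min at room temperature after NADPH regeneration addition. Data normalized to full inhibition by 1.43 uM quinidine.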
# [2] = qHTS profiling for inhibitors of Plasmodium falciparum proliferation (AID 504749);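 further: 0% = DMSO vehicle and full inhibition = artemisinin control; nearly all actives have a fitted effect of over 60% in size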; details: P. falciparum in erythrocytes, SYBR Green DNA, 72 h
# Summary of the method: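 Each compound contacts P. falciparum-infected red blood cells for 72 h at 37 C; lysis buffer (Tris, EDTA, saponin, Triton X, SYBR Green I) is added and fluorescence measured next morning; values normalized to controls.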
# [3] = target: Lysosomal acid glucosylceramidase (Homo sapiens) (UniProt P04062); assay: Glucocerebrosidase-p2 (AID 348; in the data active means potency below about 10 µM; further: potency means the concentration at half of the fitted maximal effect); details: purified GBA, blue fluorogenic substrate, 40 min
# Chain of Lysosomal acid glucosylceramidase (Homo sapiens) (P04062 whole entry, looked up): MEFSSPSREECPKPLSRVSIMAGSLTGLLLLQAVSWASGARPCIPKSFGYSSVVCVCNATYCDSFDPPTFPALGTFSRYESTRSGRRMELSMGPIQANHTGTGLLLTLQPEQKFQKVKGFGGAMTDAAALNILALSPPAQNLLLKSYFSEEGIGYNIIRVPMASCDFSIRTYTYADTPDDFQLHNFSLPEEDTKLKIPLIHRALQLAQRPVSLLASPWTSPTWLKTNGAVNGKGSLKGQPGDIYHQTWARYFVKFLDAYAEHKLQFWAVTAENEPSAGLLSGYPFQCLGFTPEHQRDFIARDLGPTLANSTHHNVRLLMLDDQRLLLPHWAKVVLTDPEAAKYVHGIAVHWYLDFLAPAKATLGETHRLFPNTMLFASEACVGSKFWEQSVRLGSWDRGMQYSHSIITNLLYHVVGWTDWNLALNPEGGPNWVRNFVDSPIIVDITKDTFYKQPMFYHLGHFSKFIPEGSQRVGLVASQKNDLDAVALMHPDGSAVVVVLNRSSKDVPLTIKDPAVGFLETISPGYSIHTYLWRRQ
# Summary of the method: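 Normal human glucocerebrosidase (0.2 nM) with blue fluorogenic substrate (80 uM final) in citrate/phosphate pH 5.9 with 10mM sodium taurocholate, 0.01% tween-20; 40 min RT, NaOH/glycine stop; fluorescence Ex 365/Em 440; AC50 from a titration from 0.6 nM upwards.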
# [4] = AP1 Signaling Pathway (AID 357; active means well fitted curve in either direction with a large enough effect, not every such curve was filed as active; further: on the % scale 0 is the no-effect control and ±100 the full control effect); details: ME-180 AP-1-bla reporter, EGF-induced, beta-lactamase ratio, 5 h; at 7.69 µM (top of the series) unless noted
# Summary of the method: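 ME-180 cells with beta-lactamase reporter under AP-1 response element, stimulated with EC50 EGF; compounds tested in titration series, 5 h at 37 °C. CCF4 substrate added 2.5 h at room temperature; 460/530 nm emission ratio gave %activity and AC50.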
# [5] = target: Cytochrome P450 1A2 (Homo sapiens) (UniProt P05177); assay: p450-cyp1a2 (AID 410; calls by dose curve; further: potency means the concentration at half of the fitted maximal effect)
# Chain of Cytochrome P450 1A2 (Homo sapiens) (P05177 whole entry, looked up): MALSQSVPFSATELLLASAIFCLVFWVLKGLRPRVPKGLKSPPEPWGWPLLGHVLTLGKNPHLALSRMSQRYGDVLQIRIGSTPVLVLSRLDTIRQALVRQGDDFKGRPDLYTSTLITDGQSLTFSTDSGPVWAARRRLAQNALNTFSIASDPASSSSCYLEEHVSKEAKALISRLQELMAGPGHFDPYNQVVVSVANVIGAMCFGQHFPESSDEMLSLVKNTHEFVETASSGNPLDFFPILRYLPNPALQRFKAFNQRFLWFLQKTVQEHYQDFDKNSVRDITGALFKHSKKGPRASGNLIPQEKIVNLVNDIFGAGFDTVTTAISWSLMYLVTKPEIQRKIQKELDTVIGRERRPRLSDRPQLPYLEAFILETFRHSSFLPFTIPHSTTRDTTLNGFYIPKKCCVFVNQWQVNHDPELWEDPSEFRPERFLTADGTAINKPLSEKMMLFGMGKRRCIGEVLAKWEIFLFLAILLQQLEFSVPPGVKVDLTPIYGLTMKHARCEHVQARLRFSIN
# Summary of the method: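 O-Demethylation of luciferin 6' methyl ether by human CYP1A2 is monitored as luciferase luminescence. Substrate sits at Km (100uM); enzyme is 20nM. Values are scaled to 57 uM furafylline as maximal inhibition.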
# [6] = NFAT Signaling Pathway (AID 444; active means well fitted curve in either direction with a large enough effect, not every such curve was filed as active;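 further: carbachol stimulus at about its EC50 of 1 µM final; on the % scale 0 is the no-effect control and ±100 the full control effect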); details: Jurkat NFAT-bla M1, carbachol, beta-lactamase ratio, 5 h; at 7.69 µM (top of the series) unless noted
# Summary of the method: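 Jurkat cells with NFAT-driven β-lactamase reporter and co-expressed M1 receptor, stimulated with carbachol (final 1 uM, ~EC50), compound titration, 5 h at 37 °C. CCF4 loaded 1 h at RT; 460/530 nm ratio gave %activity and AC50.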
# [7] = Stat Signaling Pathway (AID 446; active means well fitted curve in either direction with a large enough effect, not every such curve was filed as active;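 further: ME-180 cervical cancer cells given 40 pM IL-6 alongside compound; SIE-controlled beta-lactamase reporter measured as 460/530 nm FRET emission ratio; on the % scale 0 is the no-effect control and ±100 the full control effect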); details: ME-180 (cervical carcinoma) SIE beta-lactamase reporter, IL-6 stimulated, 5 h; at 7.69 µM (top of the series) unless noted
# Summary of the method: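 FRET read-out (405 nm excitation, 460/530 nm emission) of a beta-lactamase reporter under a STAT-inducible element in ME-180 cervical carcinoma cells. Cells with compound receive 40 pM IL-6 for 5 h. Values are normalised to AC90 stimulation and AC90 JAK-inhibitor controls.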
# [8] = target: Glucocorticoid receptor (Homo sapiens) (UniProt P04150); assay: GR-GFP Redistribution (AID 450;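 active means compounds whose dose series gives a full or clear partial fitted curve of increased nuclear translocation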; further: potency means the concentration at half of the fitted maximal effect); details: U2OS GR-GFP nuclear translocation, laser cytometry, 2 h
# Chain of Glucocorticoid receptor (Homo sapiens) (P04150 whole entry, looked up, the tested form may be a part): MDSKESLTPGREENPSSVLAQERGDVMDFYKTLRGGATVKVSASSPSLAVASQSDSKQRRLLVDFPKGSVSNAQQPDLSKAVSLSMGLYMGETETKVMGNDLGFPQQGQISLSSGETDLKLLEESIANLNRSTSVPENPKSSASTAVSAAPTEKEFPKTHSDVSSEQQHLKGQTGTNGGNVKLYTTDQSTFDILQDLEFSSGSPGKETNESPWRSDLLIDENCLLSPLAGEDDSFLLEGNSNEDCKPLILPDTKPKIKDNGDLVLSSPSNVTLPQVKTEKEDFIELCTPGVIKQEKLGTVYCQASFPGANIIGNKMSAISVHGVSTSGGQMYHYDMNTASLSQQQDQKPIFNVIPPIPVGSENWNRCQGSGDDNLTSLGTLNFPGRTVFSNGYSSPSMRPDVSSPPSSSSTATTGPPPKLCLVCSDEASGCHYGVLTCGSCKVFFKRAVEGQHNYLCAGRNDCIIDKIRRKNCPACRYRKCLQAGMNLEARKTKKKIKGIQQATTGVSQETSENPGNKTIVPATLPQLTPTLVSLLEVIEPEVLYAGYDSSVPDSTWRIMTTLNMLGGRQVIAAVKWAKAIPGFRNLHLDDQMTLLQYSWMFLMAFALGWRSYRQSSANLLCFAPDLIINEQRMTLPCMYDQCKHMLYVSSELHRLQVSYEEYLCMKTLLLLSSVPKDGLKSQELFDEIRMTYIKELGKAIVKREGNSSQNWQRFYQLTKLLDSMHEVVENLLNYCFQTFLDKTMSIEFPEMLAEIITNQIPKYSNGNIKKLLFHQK
# [9] = target: Glucocorticoid receptor (Homo sapiens) (UniProt P04150); assay: GR-EFC Redistribution (AID 451; calls by dose curve; further: potency means the concentration at half of the fitted maximal effect); details: CHO-K1 GR-EFC translocation, beta-gal luminescence, 2 h
# Summary of the method: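 CHO-K1 cells expressing nuclear EA and GR-ED fragments of b-gal; compounds titrated up to 46 uM final, 2 h at 37 C. GR nuclear translocation read as complemented b-gal luminescence after 1 h RT detection.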
# [10] = target: 3',5'-cyclic-AMP phosphodiesterase 4B (Homo sapiens) (UniProt Q07343); assay: qHTS Assay for Inhibitors of PDE-IV (AID 607; active means well fitted activation curve with a large enough effect in the main read-out, with a control signal flat, not every such curve was filed as active; further: % of control where 0% means no effect)
# Chain of 3',5'-cyclic-AMP phosphodiesterase 4B (Homo sapiens) (Q07343 whole entry, looked up): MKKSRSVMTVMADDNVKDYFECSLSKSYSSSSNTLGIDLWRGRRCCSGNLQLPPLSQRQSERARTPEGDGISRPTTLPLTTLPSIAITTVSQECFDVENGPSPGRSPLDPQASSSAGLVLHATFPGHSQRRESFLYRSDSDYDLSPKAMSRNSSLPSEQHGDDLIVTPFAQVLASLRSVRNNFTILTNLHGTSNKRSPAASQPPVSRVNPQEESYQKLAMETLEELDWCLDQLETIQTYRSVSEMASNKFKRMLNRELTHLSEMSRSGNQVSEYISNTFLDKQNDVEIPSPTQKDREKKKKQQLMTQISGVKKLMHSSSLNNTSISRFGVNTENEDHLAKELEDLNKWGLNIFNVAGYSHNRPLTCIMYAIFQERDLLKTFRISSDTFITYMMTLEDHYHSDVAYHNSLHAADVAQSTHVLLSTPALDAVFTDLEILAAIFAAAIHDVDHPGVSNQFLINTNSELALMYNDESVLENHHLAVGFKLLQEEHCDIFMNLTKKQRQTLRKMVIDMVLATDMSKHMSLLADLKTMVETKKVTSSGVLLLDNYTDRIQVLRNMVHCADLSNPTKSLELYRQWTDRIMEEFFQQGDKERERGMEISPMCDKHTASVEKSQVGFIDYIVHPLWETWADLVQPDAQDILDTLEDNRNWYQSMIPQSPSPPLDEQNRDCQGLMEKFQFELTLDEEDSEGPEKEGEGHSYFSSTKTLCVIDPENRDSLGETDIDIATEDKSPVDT
# Summary of the method: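 Cell-based read-out of cAMP via a modified cyclic nucleotide-gated channel and membrane potential dye (535/590 nm) in HEK293 cells expressing PDE4 endogenously. Compounds tested up to 22.9 uM final; 100 uM RO 20-1724 reference.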
# [11] = target: Cytochrome P450 3A4 (Homo sapiens) (UniProt P08684); assay: qHTS Assay for Inhibitors and Substrates of Cytochrome P450 3A4 (AID 884); further: potency means the concentration at half of the fitted maximal effect; nearly all actives have a fitted effect of over 50% in size
# Chain of Cytochrome P450 3A4 (Homo sapiens) (P08684 whole entry, looked up): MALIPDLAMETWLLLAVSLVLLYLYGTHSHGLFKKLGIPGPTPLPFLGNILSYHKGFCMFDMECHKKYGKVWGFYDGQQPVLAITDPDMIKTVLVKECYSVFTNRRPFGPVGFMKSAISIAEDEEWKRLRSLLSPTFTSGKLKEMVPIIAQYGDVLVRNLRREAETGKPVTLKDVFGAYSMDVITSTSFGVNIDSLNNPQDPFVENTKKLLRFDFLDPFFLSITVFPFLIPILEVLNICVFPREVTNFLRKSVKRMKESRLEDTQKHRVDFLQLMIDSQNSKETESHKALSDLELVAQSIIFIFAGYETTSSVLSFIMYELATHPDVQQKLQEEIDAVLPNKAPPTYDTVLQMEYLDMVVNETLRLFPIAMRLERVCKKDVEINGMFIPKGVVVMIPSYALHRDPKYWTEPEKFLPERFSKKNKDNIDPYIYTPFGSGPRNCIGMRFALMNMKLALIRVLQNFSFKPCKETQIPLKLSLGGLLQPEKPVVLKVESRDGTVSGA
# Summary of the method: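 Luminescent readout of luciferin produced by CYP3A4 (20 nM) dealkylation of Luciferin-PPXE, 25 uM (its KM). NADPH-driven reaction ran 60 min at RT after 10 min compound preincubation; data scaled to 57 uM ketoconazole as 100% inhibition.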
# [12] = target: Cytochrome P450 3A4 (Homo sapiens) (UniProt P08684); assay: qHTS Assay for Activators of Cytochrome P450 3A4 (AID 885); further: nearly all actives have a fitted effect of over 65% in size
# Summary of the method: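 Luminescent readout of luciferin formed from 25 uM Luciferin-PPXE (KM level) by 20 nM CYP3A4 in 200 mM KPO4, with 60 min NADPH-driven reaction at room temperature after 10 min compound exposure. Ketoconazole (57 uM) defined 100% inhibition.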
# [13] = Confirmation and Secondary Assay for Modulators of Hemoglobin Beta Chain Splicing at IVS2 654 locus (AID 910);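 further: HeLa cells stably carrying EGFP split by mutant beta-globin IVS2-654 intron; % of control where 0% means no effect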
# Summary of the method: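 HeLa cells stably expressing EGFP interrupted by β-globin IVS2-654 intron, seeded overnight in Opti-MEM/2% FCS, then treated 2 days at 37 °C. Restored splicing read as total peak GFP intensity per well by laser scanning cytometry (488 nm excitation, 500–520 nm emission); 500 nM antisense PNA as control.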
# [14] = Confirmation and Secondary Assay for Modulators of Hemoglobin Beta Chain Splicing at IVS2 705 locus (AID 930);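 further: HeLa cells stably expressing the EGFP-705 splicing reporter; GFP fluorescence per well restored by corrected splicing of the IVS2-705 intron in EGFP; % of control where 0% means no effect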
# Summary of the method: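 Splice-correction reporter: EGFP cDNA split by beta-globin intron 2 bearing the 705 mutation, stably in HeLa. Compound incubation 2 days, 37C; fluorescent objects 5-250 µm summed per well.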
# [15] = qHTS Assay for Lipid Storage Modulators (AID 1519; calls by dose curve); details: Drosophila S3 cells, BODIPY lipid droplet/cell ratio, laser cytometry, cells loaded with oleic acid; for activity change, negative = inhibition: at 57.5 µM (top of the series)
# Summary of the method: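 Cells seeded at 5,000 per well were treated with compounds over a concentration series and loaded with oleic acid (400 uM, as added). Lipid droplet fluorescence (488 nm excitation, 500-530 nm channel) was read by laser-scanning cytometry and normalized to 20 uM Triacsin C.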
# [16] = target: Ubiquitin carboxyl-terminal hydrolase 1 (Homo sapiens) (UniProt O94782); assay: Inhibitors of USP1/UAF1: Pilot qHTS (AID 504865);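 further: rhodamine fluorescence freed from ubiquitin-rhodamine substrate followed over time; top concentration of the series differs between compounds; on the % scale 0 is the no-effect control and ±100 the full control effect; nearly all actives have a fitted effect of over 35% in size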
# Chain of Ubiquitin carboxyl-terminal hydrolase 1 (Homo sapiens) (O94782 whole entry, looked up): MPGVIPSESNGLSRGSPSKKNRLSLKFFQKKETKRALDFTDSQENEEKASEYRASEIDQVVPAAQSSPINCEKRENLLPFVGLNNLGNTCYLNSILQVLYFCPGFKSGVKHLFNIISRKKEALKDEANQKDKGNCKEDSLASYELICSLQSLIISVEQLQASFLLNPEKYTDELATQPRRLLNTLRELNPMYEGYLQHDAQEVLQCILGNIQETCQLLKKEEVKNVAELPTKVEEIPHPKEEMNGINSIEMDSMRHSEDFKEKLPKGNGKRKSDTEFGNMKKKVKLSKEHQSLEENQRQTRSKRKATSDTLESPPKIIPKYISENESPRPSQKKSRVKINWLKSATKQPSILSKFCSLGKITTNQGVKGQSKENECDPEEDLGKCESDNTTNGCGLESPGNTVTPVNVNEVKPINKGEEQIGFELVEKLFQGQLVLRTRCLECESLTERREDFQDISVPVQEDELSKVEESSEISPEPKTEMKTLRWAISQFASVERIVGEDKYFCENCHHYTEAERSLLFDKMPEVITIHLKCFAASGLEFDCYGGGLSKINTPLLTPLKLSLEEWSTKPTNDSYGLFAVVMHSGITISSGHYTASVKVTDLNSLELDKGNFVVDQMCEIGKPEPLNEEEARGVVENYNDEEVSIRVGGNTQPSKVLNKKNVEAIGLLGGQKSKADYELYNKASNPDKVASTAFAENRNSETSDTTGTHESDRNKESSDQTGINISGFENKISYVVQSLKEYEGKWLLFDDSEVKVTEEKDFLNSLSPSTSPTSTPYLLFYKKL
# Summary of the method: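 In 50mM HEPES pH 7.8 containing 0.5mM EDTA, 1mM TCEP, 0.1 mg/ml BSA and 0.01% Tween-20, 1nM USP1/UAF1 is exposed to compound for 15 min, then Ub-Rho (150nM final) is added and fluorescence is read over time.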
# [17] = target: Mitogen-activated protein kinase 10 (Mus musculus) (UniProt Q61831); assay: JNK3 AlphaScreen Assay (AID 530; active means well fitted curve in either direction with a large enough effect, not every such curve was filed as active;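 further: kinase came from lysate of stimulated human HepG2 cells; signal reports phosphorylation of biotinylated GST-cJun 1-79 at Ser73 with 10 µM ATP; on the % scale 0 is the no-effect control and ±100 the full control effect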)
# Summary of the method: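 Activity was read by AlphaScreen after JNK3-containing HepG2 lysate (cytokine pre-activated) phosphorylated biotinylated GST-cJun with 10 uM ATP at room temperature. Phospho-Ser73 cJun antibody with Protein-A acceptor beads provided detection.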
# [18] = target: Cytochrome P450 2C9 (Homo sapiens) (UniProt P11712); assay: qHTS Assay for Inhibitors and Substrates of Cytochrome P450 2C9 (AID 883); further: potency means the concentration at half of the fitted maximal effect; nearly all actives have a fitted effect of over 60% in size
# Summary of the method: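 10nM CYP2C9 + 100uM Luciferin-H (=KM), 25mM KPO4; cpd 10 min 37C; NADPH regen, 60 min 37C; stop/detect with P450 Glo-Buffer 20 min; luminescence. Norm. to 57uM sulphaphenazole as full inhibition.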
# [19] = target: Cytochrome P450 2C19 (Homo sapiens) (UniProt P33261); assay: qHTS Assay for Inhibitors and Substrates of Cytochrome P450 2C19 (AID 899); further: potency means the concentration at half of the fitted maximal effect; nearly all actives have a fitted effect of over 60% in size
# Chain of Cytochrome P450 2C19 (Homo sapiens) (P33261 whole entry, looked up): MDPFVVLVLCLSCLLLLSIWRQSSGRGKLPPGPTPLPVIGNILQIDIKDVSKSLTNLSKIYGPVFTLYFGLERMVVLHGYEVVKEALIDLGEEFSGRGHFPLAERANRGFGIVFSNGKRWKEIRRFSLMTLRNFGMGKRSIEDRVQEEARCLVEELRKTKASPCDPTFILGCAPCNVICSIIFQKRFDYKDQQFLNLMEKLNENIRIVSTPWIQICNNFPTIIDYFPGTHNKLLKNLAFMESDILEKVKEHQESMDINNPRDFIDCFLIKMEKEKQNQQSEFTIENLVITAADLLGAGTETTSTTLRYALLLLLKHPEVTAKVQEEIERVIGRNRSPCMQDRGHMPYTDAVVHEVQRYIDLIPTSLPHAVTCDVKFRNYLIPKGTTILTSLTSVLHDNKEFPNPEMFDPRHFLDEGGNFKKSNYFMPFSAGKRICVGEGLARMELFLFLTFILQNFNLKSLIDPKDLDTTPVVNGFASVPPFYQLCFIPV
# Summary of the method: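 Luminescent read-out of luciferin formed from Luciferin-H EGE (10uM, equal to KM). Enzyme 5nM in 50mM KPO4; compound added, 10 min at 37C, then NADPH regenerating system for 60 min at 37C. Full inhibition defined by 57uM ketoconazole.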
# [20] = at 12.8 µM (top of the series), parasite line B
# [21] = at 28.7 µM (top of the series), parasite line A
# [22] = at 28.7 µM (top of the series), parasite line B
# [23] = measured here: cell count channel max response
# [24] = measured here: lipid channel max response
compound,measurement,setting,value
COC(=O)C1=CO[C@@H](C)[C@H]2CN3CCc4c([nH]c5ccccc45)[C@@H]3C[C@H]12,Potency,[1],2 nM (active) and 7.9 nM (active)
CN(C)CC/C=C1\c2ccccc2CSc2ccccc21,"activity, negative = inhibition",[2]; [20],2.26% (inactive)
C[C@@H]1CCC[C@H](C)N1NC(=O)c1ccc(Cl)c(S(N)(=O)=O)c1,"activity, negative = inhibition",[2]; [20],12% (inactive)
C[N+](C)(C)CC(O)CC(=O)O (stereo not given),"activity, negative = inhibition",[2]; [21],14.7% (inactive)
same,"activity, negative = inhibition",[2]; [22],11.5% (inactive)
O=C(Cc1cccs1)NC1C(=O)N2C(C(=O)[O-])=C(C[n+]3ccccc3)CSC12 (stereo not given),"activity, negative = inhibition",[2]; [21],4.33% (inactive)
same,"activity, negative = inhibition",[2]; [22],-24.5% (inactive)
CN(Cc1ccco1)c1ccnc(-c2cccc(NS(C)(=O)=O)c2)n1,Potency,[3],> 11.4 µM (inactive)
same,"activity change, negative = inhibition",[4],-9.76% (inactive)
same,Potency,[5],1.26 µM (active)
same,"activity change, negative = inhibition",[6],-2.37% (inactive)
same,"activity, negative = inhibition",[7],2.34% (inactive)
same,Potency,[8],> 46 µM (inactive)
same,Potency,[9],> 46 µM (inactive)
same,Potency,[10],inactive
same,Potency,[11],6.31 µM (active)
same,Potency,[12],inactive
same,Potency,[13],inactive
same,outcome,[14],inactive
same,"activity change, negative = inhibition",[15],9.05% (inactive)
same,max response,[15]; [23],18.7%
same,max response,[15]; [24],26.7%
same,Potency,[16],inactive
COCC(=O)N1CCC2(CCN(Cc3ccncc3)CC2)CC1,Potency,[3],> 11.4 µM (inactive)
same,"activity change, negative = inhibition",[4],5.27% (inactive)
same,Potency,[5],10 µM (active)
same,"activity change, negative = inhibition",[6],-6.67% (inactive)
same,"activity, negative = inhibition",[7],1.05% (inactive)
same,Potency,[9],> 46 µM (inactive)
same,Potency,[17],inactive
same,Potency,[10],inactive
same,Potency,[18],0.398 µM (active)
same,Potency,[12],inactive
same,Potency,[1],6.31 µM (active)
same,Potency,[19],0.0251 µM (active)
same,"activity change, negative = inhibition",[15],3.65% (inactive)
same,max response,[15]; [23],13.5%
same,max response,[15]; [24],19.1%
Cc1cccc(CNc2nc(-c3cccc(NS(C)(=O)=O)c3)nc3ccccc23)c1,Potency,[3],> 11.4 µM (inactive)
same,"activity change, negative = inhibition",[4],-27.3% (inactive)
same,Potency,[5],15.8 µM (active)
same,"activity change, negative = inhibition",[6],-6.18% (inactive)
same,"activity, negative = inhibition",[7],-23% (inactive)
same,Potency,[8],> 46 µM (inactive)
same,Potency,[9],> 46 µM (inactive)
same,Potency,[17],inactive
same,Potency,[11],5.01 µM (active)
same,Potency,[12],inactive
same,Potency,[19],2.51 µM (active)
same,Potency,[13],inactive
same,outcome,[14],inactive
same,"activity change, negative = inhibition",[15],1.31% (inactive)
same,max response,[15]; [23],-11.9%
same,max response,[15]; [24],-11.1%
CN(C)Cc1ccccc1-c1ccc2ncnc(NCc3ccccc3)c2c1,Potency,[3],> 11.4 µM (inactive)
same,"activity change, negative = inhibition",[4],-7.49% (inactive)
same,Potency,[5],15.8 µM (active)
same,"activity change, negative = inhibition",[6],-27% (inactive)
same,"activity, negative = inhibition",[7],11.3% (inactive)
same,Potency,[8],> 46 µM (inactive)
same,Potency,[9],> 46 µM (inactive)
same,Potency,[17],inactive
same,Potency,[12],inactive
same,Potency,[1],7.94 µM (active)
same,Potency,[13],inactive
same,outcome,[14],inactive
same,"activity change, negative = inhibition",[15],5.57% (inactive)
same,max response,[15]; [23],19.6%
same,max response,[15]; [24],25.6%
same,Potency,[16],inactive
COc1ccccc1-c1cncnc1NCc1cccc(C)c1,Potency,[3],> 11.4 µM (inactive)
same,"activity change, negative = inhibition",[4],-3.97% (inactive)
same,Potency,[5],5.01 µM (active)
same,"activity change, negative = inhibition",[6],-21.2% (inactive)
same,"activity, negative = inhibition",[7],-6.93% (inactive)
same,Potency,[8],> 46 µM (inactive)
same,Potency,[9],> 46 µM (inactive)
same,Potency,[17],inactive
same,Potency,[12],inactive
same,Potency,[19],0.398 µM (active)
same,Potency,[13],inactive
same,outcome,[14],inactive
same,"activity change, negative = inhibition",[15],10.8% (inactive)
same,max response,[15]; [23],7.88%
same,max response,[15]; [24],19.2%
